POLB inh = qHTS Assay for Inhibitors of DNA Polymerase Beta | P06746 | Pol beta primer extension/strand displacement, fluorescence kinetic | Potency, µM (doses to about 114 µM), inactives show top-dose activity change, negative = inhibition, hits mostly inhibitors | 340,000 compounds, 1.3% hits | AID 485314, 2010; also: % is scaled to controls: 0 for no effect and ±100 for the full control effect
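Pol beta (10 nM) and compounds were preincubated 15 min at room temperature, then 50 nM substrate (final) started primer extension/strand displacement. Reads were taken at 0 and 10 min; concentration-response data were fitted to a four-parameter Hill equation.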
Pol eta inh-1 = qHTS for Inhibitors of Polymerase Eta | recombinant Pol eta, fluorescent DNA replication assay | Potency, µM (series often up to 114 µM), without a hit: at the top dose activity change, negative = inhibition, hits mostly inhibitors | 390,000 compounds, 1.2% hits | AID 588591, 2011; also: % is scaled to controls: 0 for no effect and ±100 for the full control effect
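Pol eta (10 nM) was preincubated with compounds for 15 min at room temperature, after which fluorescent replication substrate (50 nM final) was added to start the reaction. Fluorescence was read kinetically at 0 and 10 min.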
Pol kappa inh-1 = qHTS for Inhibitors of Polymerase Kappa | 400,000 compounds, 0.53% hits | AID 588579, 2011 | Potency, µM (top dose mostly 107 µM), for inactives: at the highest dose activity, negative = inhibition, hits mostly inhibitors | purified Pol kappa, fluorescent DNA synthesis assay, 10 min | DNA polymerase kappa (Homo sapiens), Q9UBT6; also: % is scaled to controls: 0 for no effect and ±100 for the full control effect
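Kinetic fluorescence screen: compound preincubated 15 min RT with 10 nM enzyme; 50 nM substrate (final) initiates; reads at 0/10 min.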
Pol iota inh = qHTS for Inhibitors of Polymerase Iota. 390,000 compounds, 1% hits. Potency, µM (titrated, usually from 115 µM), without a hit: at the top dose activity, negative = inhibition, usual class: inhibitors. Pol iota fluorescent replication assay, 10 min. AID 588590, 2011. DNA polymerase iota (Homo sapiens), Q9UNA4
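Pol iota at 10 nM preincubated 15 min with compounds at room temperature; reaction started with fluorescent substrate, 50 nM final. Fluorescence read kinetically at 0 and 10 min; buffer-only wells as negative control.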
FEN1 inh-1 = qHTS Assay for the Inhibitors of Human Flap endonuclease 1 (FEN1) | Recombinant FEN1 flap cleavage, fluorescence, 15 min | Potency, µM (series often up to 114 µM), without a hit: at the top dose activity change, negative = inhibition, actives largely listed as inhibitors | 390,000 compounds, 0.35% hits | AID 588795, 2011; also: % is scaled to controls: 0 for no effect and ±100 for the full control effect; nearly all actives have a fitted effect of over 65% in size
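Compounds are tested as a concentration series against 10 nM FEN1; after a 15 min room-temperature preincubation, 50 nM substrate starts cleavage, with plate reads at 0 and 15 min. Normalized responses are fitted by a Hill equation.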
WRN helicase inh-1 = qHTS for Inhibitors of WRN Helicase. Bifunctional 3'-5' exonuclease/ATP-dependent helicase WRN (Homo sapiens), Q14191. WRN helicase unwinding, fluorescent forked duplex, kinetic. Potency, µM (top dose mostly 114 µM), for inactives: at the top dose activity change, negative = inhibition, actives largely listed as inhibitors. 360,000 compounds, 0.46% hits; also: % is scaled to controls: 0 for no effect and ±100 for the full control effect; nearly all actives have a fitted effect of over 55% in size
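Primary qHTS, 1536-well format. 20 nM WRN + compound, 15 min RT; start with 100 nM forked fluorophore/quencher duplex, 2 mM ATP (final); kinetic read ex 525/em 598 nm.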
PGK validate = qHTS for inhibitors of Phosphogylcerate Kinase: Hit Validation Screen. AID 686980, 2013. shares compounds with Pol kappa inh-1. Potency, µM (highest dose often 57.5 µM), for the others: at the top dose activity change, negative = inhibition, actives largely listed as inhibitors. 500 compounds, 79% hits. TbPGK coupled GAPDH assay, Kinase-Glo luminescence; also: % is scaled to controls: 0 for no effect and ±100 for the full control effect; nearly all actives have a fitted effect of over 65% in size
Target sequence (P07378 whole entry, looked up): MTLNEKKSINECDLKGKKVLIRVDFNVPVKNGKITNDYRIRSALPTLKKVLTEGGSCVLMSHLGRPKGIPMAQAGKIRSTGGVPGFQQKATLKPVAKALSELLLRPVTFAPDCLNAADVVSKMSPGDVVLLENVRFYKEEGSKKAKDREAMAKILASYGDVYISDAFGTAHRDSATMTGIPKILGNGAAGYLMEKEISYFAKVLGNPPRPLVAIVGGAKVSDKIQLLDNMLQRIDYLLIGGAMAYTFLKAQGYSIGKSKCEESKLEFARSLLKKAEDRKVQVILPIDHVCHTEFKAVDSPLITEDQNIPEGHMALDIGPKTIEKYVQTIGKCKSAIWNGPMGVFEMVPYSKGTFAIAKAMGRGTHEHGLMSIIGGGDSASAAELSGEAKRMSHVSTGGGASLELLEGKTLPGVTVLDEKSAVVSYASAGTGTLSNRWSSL
Pol iota confirm = qHTS for Inhibitors of Polymerase Iota: Confirmatory Assay for Cherry-picked Compounds. shares compounds with Pol kappa inh-1. Pol iota primer extension, TAMRA/BHQ fluorescence. Potency, µM, actives largely listed as inhibitors. 1,500 compounds, 77% hits
Pol kappa inh-2 = qHTS for Inhibitors of Polymerase Kappa: Confirmatory Assay for Cherry-picked Compounds | shares compounds with Pol eta inh-1 | purified Pol-kappa, fluorescent strand-displacement substrate | Potency, µM, actives largely listed as inhibitors | 920 compounds, 76% hits | AID 720501, 2013
Pol eta inh-2 = qHTS for Inhibitors of Polymerase Eta: Confirmatory Assay for Cherry-picked Compounds | shares compounds with Pol eta inh-1 | Potency, µM, usual class: inhibitors | AID 720502, 2013 | Pol eta primer extension, TAMRA/BHQ fluorescence, 10 min | 2,600 compounds, 64% hits
FEN1 inh-2 = qHTS Assay for the Inhibitors of FEN1: Confirmatory Assay for Cherry-picked Compounds; shares compounds with FEN1 inh-1; FEN1 flap cleavage, TAMRA/BHQ2 fluorogenic DNA substrate; Potency, µM, actives largely listed as inhibitors; AID 720498, 2013; 880 compounds, 79% hits; also: nearly all actives have a fitted effect of over 60% in size
WRN helicase inh-2 = qHTS for Inhibitors of WRN Helicase: Confirmatory Assay for Cherry-picked Compounds | shares compounds with WRN helicase inh-1 | WRN helicase DNA unwinding, fluorescence kinetic | Potency, µM (doses to about 57.1 µM), inactives show top-dose activity, negative = inhibition, most hits filed as inhibitors | 610 compounds, 63% hits | AID 720497, 2013; also: nearly all actives have a fitted effect of over 65% in size
TO DNA binding = qHTS for Inhibitors of WRN Helicase: Thiazole Orange DNA Binding Counterscreen; Potency, µM (highest dose often 57.1 µM), for inactives: at the highest dose activity change, negative = inhibition, most hits filed as inhibitors; 610 compounds, 10% hits; shares compounds with WRN helicase inh-1; thiazole orange DNA binding displacement, fluorescence; AID 720499, 2013;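 also: drop in dye fluorescence marks compound binding to DNA; % is scaled to controls: 0 for no effect and ±100 for the full control effect; nearly all actives have a fitted effect of over 60% in size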
BLM helicase inh = qHTS for Inhibitors of WRN Helicase: BLM Helicase Counterscreen for WRN Inhibitors; Recombinant BLM helicase DNA unwinding, red fluorescence; 610 compounds, 60% hits; shares compounds with WRN helicase inh-1; Potency, µM (doses to about 57.1 µM), for inactives: top-dose activity change, negative = inhibition, actives largely listed as inhibitors; AID 720503, 2013; also: nearly all actives have a fitted effect of over 60% in size
Numbers without * were called inactive; ? = inconclusive; · = no result shown; [ ] = another dose, or the depositor's remark. Shown are actives, neighbours in structure and some others; about 2.4% of the full set was active somewhere. Calls follow the shape of the dose curve; as a rule, active = well fitted curve in the direction sought with a large enough effect; inconclusive = small, poorly fitted or top-dose-only effect, or another doubt; inactive = no such curve, though single readings can be large; an effect the other way counts as inactive or inconclusive. Potency is read from the fitted curve at half-maximal effect.

SMILES	POLB inh	Pol eta inh-1	Pol kappa inh-1	Pol iota inh	FEN1 inh-1	WRN helicase inh-1	Pol iota confirm	Pol eta inh-2	FEN1 inh-2	WRN helicase inh-2	TO DNA binding	BLM helicase inh	others
CCOC(=O)/C(=C\c1ccc(N2CCC(c3ccccc3)=N2)cc1)C(C)=O	·	?	-5%	-11%	-7%	?	·	?	·	·	·	·
COc1cc(NC(=O)c2noc3c2CCC3)c(OC)cc1Cl	10µM*	18µM*	32µM*	?	?	?	38*	38*	·	?	-5%	22µM*
CCN(CC)CCOC(=O)c1ccc(NC(=O)CCCN2C(=O)/C(=C\c3cccs3)SC2=S)cc1	-2%	-19%	-6%	?	?	-3%[11.6 µM]	·	·	?	·	·	·
Cc1ccc(-c2nn3cnnc3s2)cc1NC(=O)c1ccc(-c2cccc(Cl)c2)o1	·	·	·	·	·	·	27*	76*	·	?	163%	?	Pol kappa inh-2=?
c1ccc2c(c1)-c1cccc3cncc-2c13	·	-11%	-4%	39%	?	0%[11.6 µM]	·	·	?	·	·	·
O=[N+]([O-])c1cc2ccccc2c(O)c1O	·	4.5µM*	·	·	·	?	12*	7.6*	15*	12µM*	-10%	0.68µM*	Pol kappa inh-2=2.1*
O=C(CSc1ncn(-c2ccccc2)n1)Nc1nc2ccccc2s1	-22%	-17%	-12%	-16%[58.9 µM]	-13%	-2%	·	·	·	·	·	·
O=C(N/N=C/c1ccc(O)c(O)c1)N/N=C/c1ccc(O)c(O)c1	0.32µM*	0.71µM*	0.79µM*	0.89µM*	2.5µM*	4µM*	3*	6*	·	0.96µM*	?	1.1µM*	PGK validate=1.2µM*;Pol kappa inh-2=2.1*
Cc1ccc(NC(=O)CN2C(=O)S/C(=C/c3ccc(-c4cc(C(=O)O)ccc4C)o3)C2=O)cc1C	7.1µM*	20µM*	79µM*	22µM*	35µM*	22µM*	·	·	·	7.6µM*	193%	5.4µM*	PGK validate=7.3µM*
COC(=O)c1ccc(N2NC(=O)/C(=C/c3ccc(-c4ccc(Cl)c(C(=O)O)c4)o3)C2=O)cc1	22µM*	3.2µM*	28µM*	8.9µM*	?	35µM*	27*	7.6*	·	17µM*	?	22µM*	Pol kappa inh-2=4.7*
CCCNC(=O)Cn1nc(-c2ccc(C)c(C)c2)c2cnc3ccc(OC)cc3c21	3%	1%	-1%	?	1%	·	·	·	·	·	·	·
CC(=O)c1c(C)oc(C)c1CSCc1ccc(C(=O)O)o1	13µM*	6.3µM*	32µM*	7.9µM*	-17%	?	47*	?	·	9.6µM*	-4%	19µM*
CCOc1ccccc1NC(=O)CSc1nc2ccccc2c2nc(CCn3cncc3C)nn12	?	-24%	-12%[60.1 µM]	?	-25%	·	·	·	?	·	·	·
COc1ccc(-c2nnc(SCC(=O)Nc3ccc(C(=O)O)cc3)n2-c2ccc(Cl)cc2)cc1	?	-4%	6%	-6%	2%	0%	·	·	·	·	·	·
O=C1C(Cl)=C(NCCc2ccccc2)C(=O)c2ccccc21	·	22µM*	-2%	3.5µM*	?	28µM*	47*	48*	·	?	-20%	17µM*
O=C1C=C(O)c2c(O)cc(O)c(O)c2C1=O	·	1.6µM*	2µM*	3.5µM*	3.5µM*	?	3.8*	21*	21*	·	·	·	PGK validate=8.2µM*
Cc1cc(NS(=O)(=O)c2ccc(NC(=O)/C=C/c3ccc(Br)cc3)cc2)no1	12%	6%	-2%	14%	-2%	?	·	·	·	-27%	-14%	?
CC[C@H](C)[C@H](NC(=O)[C@H](Cc1ccc(O)cc1)NC(=O)[C@@H]1CCCN1C(=O)[C@@H](N)CCCN=C(N)N)C(=O)N[C@@H](CC(C)C)C(=O)O	·	·	17%[60.1 µM]	·	·	·	·	·	·	·	·	·
COc1ccc(-c2cc(C(F)(F)F)n3nc(C(=O)NCC45CC6CC(CC(C6)C4)C5)cc3n2)cc1OC	3%	0%	-15%	-4%	11%	·	·	·	·	·	·	·
Cc1ccc(/C=C(\C#N)C(=O)Nc2ccc(Br)cc2)o1	-16%	·	7%	41%	-8%	·	·	·	·	·	·	·

From PubChem
